Compound activity (PubChem)
Most compounds without a hit are left out; they make up all but 10% or so of the library.
BAZ2B block: inhibitors of human BAZ2B bromodomain; Potency, µM (titrated, usually from 114 µM), for inactives: at the highest dose activity change, negative = inhibition, usual class: inhibitors; AID 504333; 360,000 tested, 4.4% active; AlphaScreen BAZ2B-H3K14Ac peptide displacement; Q9UIF8; also: % is scaled to controls: 0 for no effect and ±100 for the full control effect; nearly all actives have a fitted effect of over 60% in size
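AlphaScreen displacement of biotin-H3(5-23)K14Ac peptide (50 nM final) from BAZ2B (50 nM final) in PBS pH 7.4, 0.01% Tween-20; complex preformed 30 min RT, then compounds (top 110 uM) 30 min RT, beads 20 min dark.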
GLS inh: inhibitors of human glutaminase (GLS). O94925. GLS enzymatic activity, qHTS titration. Potency, µM (doses to about 45.5 µM), for the others: at the top dose activity change, negative = inhibition, hits mostly inhibitors. 410,000 tested, 0.21% active. AID 624170; also: % is scaled to controls: 0 for no effect and ±100 for the full control effect
Target sequence (O94925 whole entry, looked up): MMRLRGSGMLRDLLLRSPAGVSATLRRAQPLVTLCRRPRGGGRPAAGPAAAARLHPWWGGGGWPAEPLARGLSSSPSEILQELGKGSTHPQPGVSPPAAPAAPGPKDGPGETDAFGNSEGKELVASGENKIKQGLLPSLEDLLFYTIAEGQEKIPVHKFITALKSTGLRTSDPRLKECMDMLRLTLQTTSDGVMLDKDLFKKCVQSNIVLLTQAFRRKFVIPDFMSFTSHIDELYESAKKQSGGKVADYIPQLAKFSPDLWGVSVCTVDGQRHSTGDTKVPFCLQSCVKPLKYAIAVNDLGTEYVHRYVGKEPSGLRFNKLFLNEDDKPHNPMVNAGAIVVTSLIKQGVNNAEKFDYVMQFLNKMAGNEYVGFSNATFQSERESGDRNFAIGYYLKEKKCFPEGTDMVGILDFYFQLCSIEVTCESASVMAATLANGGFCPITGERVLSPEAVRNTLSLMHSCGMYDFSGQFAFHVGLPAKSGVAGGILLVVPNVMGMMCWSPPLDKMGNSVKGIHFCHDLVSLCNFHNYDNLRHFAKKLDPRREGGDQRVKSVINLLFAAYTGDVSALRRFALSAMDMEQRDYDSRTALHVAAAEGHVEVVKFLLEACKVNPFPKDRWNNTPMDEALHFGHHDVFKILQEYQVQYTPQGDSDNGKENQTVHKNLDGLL
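hKGA in 45 mM KH2PO4 (pH 8.2), 0.02% Tween-20 with compound, then 1mM L-Glutamine (stock as added) plus glutamate oxidase/HRP/Amplex red coupling mix. Fluorescence read initially and after 30 min at RT; signal change reflects glutamate formation.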
HP1b binding inh: HP1-beta chromodomain-methylated histone interaction inhibition. AlphaScreen HP1-beta / biotin-H3K9me3 peptide binding. Potency, µM (titrated, usually from 114 µM), for inactives: top-dose activity change, negative = inhibition, most hits filed as inhibitors. 390,000 tested, 0.56% active. AID 540317; also: nearly all actives have a fitted effect of over 70% in size
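HP1-beta protein (50 nM final) preincubated 30 min at room temperature with biotinylated H3(1-18)K9me3 peptide (50 nM) in PBS pH 7.4, 0.01% Tween-20, then compound added for 30 min. AlphaScreen streptavidin donor/nickel chelate acceptor beads (10 ug/mL final), 30 min dark, luminescence read.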
G9a inh: blocks human histone lysine methyltransferase G9a | Q96KQ7 | Potency, µM (doses to about 102 µM), for the others: top-dose activity, negative = inhibition, actives largely listed as inhibitors | 350,000 tested, 8.8% active | G9a H3K9 monomethylation, AlphaScreen, 2 h; also: % is scaled to controls: 0 for no effect and ±100 for the full control effect; nearly all actives have a fitted effect of over 75% in size
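Step 1: enzyme (final 20 nM) with compound, 15 min RT. Step 2: substrate peptide 500 nM and SAM 20 uM, 2 h RT. Step 3: anti-H3K9me1 antibody and AlphaScreen beads, 10 min, then plate read.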
JMJD2A Tudor inh: inhibitors of human JMJD2A Tudor domain; 390,000 tested, 4.4% active; AlphaScreen JMJD2A-Tudor / H3K4me3 peptide binding; Potency, µM (highest dose often 114 µM), for inactives: top-dose activity change, negative = inhibition, usual class: inhibitors; AID 504339; O75164; also: % is scaled to controls: 0 for no effect and ±100 for the full control effect; nearly all actives have a fitted effect of over 50% in size
L3MBTL1 block: L3MBTL1 (human) inhibition. Q9Y468. AID 485360. Potency, µM (top dose mostly 57.1 µM), for the others: at the highest dose activity, negative = inhibition, most hits filed as inhibitors. AlphaScreen L3MBTL1–H3K9me1 peptide binding. 230,000 tested, 0.66% active; also: % is scaled to controls: 0 for no effect and ±100 for the full control effect; nearly all actives have a fitted effect of over 60% in size
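L3MBTL1 (50 nM) pre-complexed 30 min with biotinylated H3(1-15)K9me1 peptide (75 nM), then compounds added for 30 min at room temperature; AlphaScreen streptavidin donor/nickel chelate acceptor beads (10 ug/mL final) read after 30 min dark incubation.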
Active calls of the source: *; ? = inconclusive; . = no result given; ! = not confirmed by another sample; [ ] = another dose, or the depositor's remark. Calls follow the shape of the dose curve; as a rule, active = well fitted curve in the direction sought with a large enough effect; inconclusive = small, poorly fitted or top-dose-only effect, or another doubt; inactive = no such curve, though single readings can be large; an effect the other way counts as inactive or inconclusive. Potency is read from the fitted curve at half-maximal effect.

SMILES | BAZ2B block | GLS inh | HP1b binding inh | G9a inh | JMJD2A Tudor inh | L3MBTL1 block
Cc1ccccc1NC(=O)Cn1c(SCC(=O)Nc2ccc(F)cc2)nc2ccccc21 | -16% | -2% | 43% | 4%[12.7 µM] | 4% | .
O=c1c(-c2cccs2)nc2cncnc2n1-c1ccccc1 | . | . | . | -19%[0.501 µM] | . | .
CC(NCC1(N2CCOCC2)CCCCC1)C(=O)Nc1ccc(Cl)cc1Cl (stereo unspecified) | 50µM* | 9% | 2% | 32µM* | -15% | .
CCOc1ccc(CNC(=O)Cn2nc(C)c3c(C)n(-c4ccc(C)cc4)nc3c2=O)cc1 | -32% | 9% | 16% | 16% | 40µM*! | .
Cc1cccc(C(=O)NC(=S)Nc2ccccc2C(F)(F)F)c1 | -35% | 2% | -11% | -2%[59 µM] | ? | -8%
CCN(CC)c1cc(C)c2cc(NC(=O)/C=C/c3cc(OC)c(OC)c(OC)c3)ccc2n1 | ? | 1% | -8% | ? | ? | .
Cc1ccc(NC(=O)CN2C(=O)NC3(CCCc4ccccc43)C2=O)cc1S(=O)(=O)N1CCOCC1 (stereo unspecified) | -27% | -10% | 36% | ? | -2%[11.4 µM] | -6%
O=C1COc2ccc(C(=O)COC(=O)c3ccccc3[N+](=O)[O-])cc2N1 | -4% | -4% | 6% | ? | -23% | -1%
O=C(CCC(=O)Nc1ccccc1)N/N=C/c1ccncc1 | 1% | -3% | 7% | 20%[59 µM] | -17%[11.4 µM] | 23%
CCOC(=O)c1ccc(NC(=O)c2nn(C)c3c2COc2ccccc2-3)cc1 | ? | 6% | 17% | 14µM* | ? | .
CCOc1ccc(C(=O)CSc2nnc(N)s2)cc1 | 0% | 5% | 30% | 32µM* | -5% | 0%
CC(C)C[C@@H](CN)NC(=O)c1nc[nH]c1C(=O)N[C@@H](Cc1ccccc1)C(=O)CNC[C@H](C)NC(=O)c1nc[nH]c1C(=O)N[C@@H](CC(C)C)C(=O)O | . | 7% | 49% | . | 56µM* | .
CCS(=O)(=O)N1CCN(Cc2ccncc2)CC1 | 35µM* | -4% | 50µM* | 14µM* | 3.5µM* | 3%
Cc1ccc(C)c(C(=O)COC(=O)Cn2c(C)csc2=O)c1 | -9% | 2% | 17% | 79µM* | -8% | .
NC(=O)CC(NSc1ccccc1[N+](=O)[O-])C(=O)O (stereo unspecified) | ? | 23% | -8% | ? | 35µM* | 8%
CC1C(=O)NN=C1c1ccc([N+](=O)[O-])cc1 (stereo unspecified) | . | 18% | 17% | . | -16% | .
COC(=O)C1CCN(C(=O)COC(=O)C2CCN(S(=O)(=O)c3c(Cl)cccc3Cl)CC2)CC1 | 1% | 3% | -3% | ? | -21% | -6%
CCOc1ccc(C(=O)N/N=C(/C)C2C(=O)c3ccccc3C2=O)cc1 | 1% | 8% | 22% | 13%[59 µM] | 35µM* | -3%
Cc1ccc(CCNS(=O)(=O)c2ccc3c(c2)C(C(C)C)C(=O)N3)cc1 (stereo unspecified) | 50%[57.1 µM] | -1% | 60% | -1%[59 µM] | -22% | .
Cc1ccc(-n2cc3c(=O)n(C)c(=O)n(C)c3c2)cc1C | -17% | 4% | 33% | 45µM* | -9% | -4%
CC(=O)C1=C(O)C(=O)N(CCCn2ccnc2)C1c1ccc(Br)cc1 (stereo unspecified) | ? | 4% | 24% | ? | -18% | 7%
CCCNC(=O)C/C(C)=N/NC(=O)C(=O)Nc1ccccn1 | -5% | -1% | 73% | 50µM* | -4% | 14%
CC(=O)Nc1ccc2c(c1)C(=Nc1cccc(C)c1)c1ccccc1-2 | . | -12% | ? | . | 32µM* | .
Cc1cc(OC(=O)C(C)(C)C)c([N+](=O)[O-])c(=O)[nH]1 | 4% | -7% | 28% | 1.4µM* | -6% | .
Cc1ccc(NC(=O)[C@H](Cc2ccccc2)NC(=O)[C@@H]2Cc3ccccc3CN2)c(C)c1 | -20%[57.1 µM] | 12% | 34% | 35µM* | -12% | .
SMILES | BAZ2B block | GLS inh | HP1b binding inh | G9a inh | JMJD2A Tudor inh | L3MBTL1 block
O=C(CSc1nc2ccccc2n1Cc1c(F)cccc1Cl)N1CCN(c2ccc(F)cc2)CC1 | -1% | -8% | 21% | -4%[59 µM] | -7% | .
COc1ccc(-c2oc3ncn4nc(-c5ccccc5Br)nc4c3c2-c2ccc(OC)cc2)cc1 | 3% | 1% | 11% | 6%[59 µM] | -11% | .
Cc1ccc(-n2nc(C)c3c(C(=O)NCc4ccccc4)cc(C4CC4)nc32)cc1 | 11%[57.1 µM] | -16% | 14% | -34%[59 µM] | -2% | .
COc1ccc(C(c2nnnn2CCc2ccccc2)N2CCN(C3CCCC3)CC2)cc1OC (stereo unspecified) | ? | 2% | 50% | 50µM* | -4% | 4%
CCCCOC(=O)c1ccc(NC(=O)/C(C#N)=C/c2ccc(-c3ccccc3)o2)cc1 | -30% | -2% | 22% | -31%[59 µM] | -19% | .
O=C(O)c1c[nH]c2c([N+](=O)[O-])cccc2c1=O | . | 136% | 79µM* | . | 20µM* | .
COC(=O)c1cc2c(ccn2-c2ccc(F)cc2)n1Cc1ccc(OC)cc1 | -37% | 4% | 15% | -45%[59 µM] | ? | -7%
O=C(C(=NNc1ccccc1)c1ccccc1)c1ccccc1 | . | -12% | ? | . | ? | .
CN(C(=O)CCc1nc(-c2ccccc2F)no1)c1ccc(Cl)cc1 | 13% | 1% | 27% | 14%[59 µM] | -9% | .
COc1cc(C)ccc1OCCOCCOc1cc(C)c(C)cc1Br | 62% | 5% | 85% | 49%[59 µM] | 28% | 36%
O=C(c1ccccc1)N1CCCOC1c1ccccc1 (stereo unspecified) | . | 12% | 25% | 25µM* | -8% | 37%
S=C(Nc1ccc2nsnc2c1)N1CCCCC1 | 0% | ? | -1% | 16µM* | -5% | -1%
Cc1cc(=O)n(C)c(=O)n1CCCCCCOc1cccc([N+](=O)[O-])c1 | -31% | -1% | 8% | -25%[59 µM] | -24% | -13%
CC(C)CNC(=O)COC(=O)c1c2c(nc3ccccc13)CCC2 | 56µM* | 8% | 3% | ? | -30% | .
NS(=O)(=O)c1ccc(CNS(=O)(=O)c2ccc(Cl)nc2)cc1 | -5% | 0% | 35% | 56µM* | -12% | 5%
O=C(CSCc1ccccc1)Nc1cc([N+](=O)[O-])ccc1F | ? | -1% | 33% | 32µM* | -28% | -16%
CCC1Sc2ccc(S(=O)(=O)CCC(=O)Nc3ccc(NC(C)=O)cc3)cc2NC1=O (stereo unspecified) | -13% | 3% | 25% | 4%[59 µM] | -9% | .
